Experimental data published in the supplement of paper PMC7830784.

system: Brugia pahangi adult female; assay: IC50 motility inhibition on day 3; conditions: 3 days
Method: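 Single adult female Brugia pahangi worms in 24-well plates (RPMI-1640, 5% FBS, 37 °C) were treated with 10 µM of each compound from a 2121-drug library (4 replicates; 1% DMSO vehicle and 10 µM auranofin controls). Motility was recorded with WormAssay dark-field imaging, and % inhibition of motility on day 3 is relative to vehicle. IC50 values for selected hits come from a 6-point dilution series (30 to 0.1 µM) fitted in GraphPad Prism.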

SMILES | IC50 motility inhibition on day 3 [µM]
Clc1ccc(CSC(Cn2ccnc2)c2ccc(Cl)cc2Cl)cc1 (stereo not given) [sulconazole nitrate] | 4.62
CN(C)c1ccc2nc3ccc(=[N+](C)C)cc-3sc2c1 [methylene blue] | 1.06
Clc1ccccc1C(c1ccccc1)(c1ccccc1)n1ccnc1 [clotrimazole] | 5.5
O=C1CN(/N=C/c2ccc([N+](=O)[O-])o2)C(=O)N1 [nitrofurantoin] | 11.6
CCCCCCCCCCCCCCCC[N+](C)(C)CCN(Cc1ccc(OC)cc1)c1ncccn1 [thonzonium bromide] | 1.07
COC(=O)C1=C(C)NC(C)=C(C(=O)OCC(C)C)C1c1ccccc1[N+](=O)[O-] (stereo not given) [nisoldipine] | 9.81
O=C(CCN1CCC(c2ccccc2)C1)c1ccc2c(c1)OCCO2 (stereo not given) [Proroxan] | 8.53
CN(C)c1ccc(C(=C2C=CC(=[N+](C)C)C=C2)c2ccc(N(C)C)cc2)cc1 [gentian violet] | 0.3
C[n+]1cc2c3c(ccc2c2ccc4cc5c(cc4c21)OCO5)OCO3 [Sanguinarine chloride] | 6.08
C=C(CC)C(=O)c1ccc(OCC(=O)O)c(Cl)c1Cl [ethacrynic acid] | 2.6
